Assay [1] in a line: NCI Yeast Anticancer Drug Screen. Data for the rad50 strain (AID 155).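 Also: 0% = growth of vehicle-only cultures of the same strain.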 The conditions noted are these: S. cerevisiae rad50 strain growth inhibition; at 50.0 µM; active compounds read high. The method, boiled down: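 DNA repair mutant yeast, compound exposure, growth read-out; inhibition is taken relative to vehicle.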
Assay [2] in a line: NCI Yeast Anticancer Drug Screen. Data for the mec2-1 strain (AID 157). The settings on record: S. cerevisiae mec2-1 strain, at 50.0 µM, active compounds read high. The method, boiled down: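 Growth inhibition is read against vehicle-treated controls after compound exposure of the mec2-1 yeast strain, which is defective in DNA damage repair or cell cycle control.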
Assay [3] can be described thus: NCI Yeast Anticancer Drug Screen. Data for the sgs1 mgt1 strain (AID 161).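 Also: 0% = growth of cultures given vehicle only.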 The conditions noted are these: S. cerevisiae sgs1 mgt1 strain, at 50.0 µM, active compounds read high. The method, boiled down: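 Percent growth inhibition was derived by comparing compound-exposed mutant yeast with vehicle-exposed cultures. The strain carries alterations in DNA damage repair.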

A short description of assay [4]: NCI Yeast Anticancer Drug Screen. Data for the cln2 rad14 strain (AID 165).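 Also: 0% = growth equal to vehicle treated cultures.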 The conditions noted are these: S. cerevisiae cln2 rad14 strain, at 50.0 µM, active compounds read high. In a few lines: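 Growth inhibition, relative to vehicle-treated controls, is the read-out. The test organism is a yeast strain with defined genetic alterations, cln2 rad14.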
Assay [5] in a line: NCI Yeast Anticancer Drug Screen. Data for the bub3 strain (AID 167). The conditions noted are these: S. cerevisiae bub3 mutant strain, at 50.0 µM, active compounds read high. The method, boiled down:
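In this screen, a yeast mutant lacking normal mitotic checkpoint function is challenged with compound. Relative growth versus vehicle gives the inhibition value.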

Assay [6] can be described thus: NCI Yeast Anticancer Drug Screen. Data for the mlh1 rad18 strain (AID 175). The settings on record: S. cerevisiae mlh1 rad18 strain growth inhibition; at 50.0 µM; active compounds read high. In a few lines: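 Cells of a genetically altered yeast strain, deficient in DNA damage repair, were treated with compound. Their growth was then compared with that of vehicle-treated cultures to give inhibition.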

Compounds without any hit were thinned out: in the full panel of roughly 79,000, 15% have a hit. Unmarked numbers belong to inactive results. The source made the active and inactive calls. Rule as the data show it: active = growth inhibition above about 70%; inactive = the rest.

For the molecule `Nc1nc(SCc2ccccc2)c2ncn(Cc3ccccc3)c2n1`, the growth inhibition was 5.75% in assay [1]; -7.55% in assay [2]; -15.1% in assay [3]; 10.5% in assay [4]; -2.9% in assay [5]; 9.55% in assay [6].

Take `Cc1ccc2c(c1)C(OC(=O)Nc1ccccc1)CCC2` (configuration not stated): the growth inhibition in assay [1] is 18.1%; in assay [2], 2%; in assay [3] it was 3.5%; in assay [4], 6.05%; in assay [5], 38%; in assay [6] it was 5.1%.

`COC(=O)c1ccc(-c2nc(C#N)c(N)o2)cc1`: the growth inhibition was 5.9% in assay [1]; 19.1% in assay [2]; -11.1% in assay [3]; -1.45% in assay [4]; -14.8% in assay [5]; -43% in assay [6].

For the molecule `c1ccc2c(c1)nc1n2CC2(CS1)CSc1nc3ccccc3n1C2`, the growth inhibition in assay [1] is -8.65%; in assay [2] it was 2.1%; in assay [3], -7.15%; in assay [4], -25.8%; in assay [5] it was -13.4%; in assay [6], -3.1%.

On to `C=CC1(C)CCC2C(=CCC3C2(C)CC(O)C(O)C3(C)COC2OC(C(=O)O)C(O)C(O)C2O)C1` (configuration not stated) (tested in a mixture with another compound), for which the growth inhibition in assay [1] was 16.1%; in assay [2], -3.55%; in assay [3], -6.9%; in assay [4], 18.3%; in assay [5], 4.95%; in assay [6], -67.3%.

`Cc1nn(CCO)c(N)c1C(N)=O`: the growth inhibition in assay [1] is 5.35%; in assay [2], -4.25%; in assay [3], 5.55%; in assay [4], -13.4%; in assay [5], 4.9%; in assay [6] it was 16.9%.

Consider `Cc1cc2nc3c(N)ccc(N)c3nc2cc1N`, for which the growth inhibition was 5.2% in assay [1]; 4.3% in assay [2]; -0.65% in assay [3]; -17.6% in assay [4]; -29.1% in assay [5]; -7.7% in assay [6].

On to `CC(NC(=O)OCc1ccccc1)NC(=O)OC(C)(C)C` (configuration not stated), for which the growth inhibition in assay [1] was -47%; in assay [2], -63.5%; in assay [3] it was -18.9%; in assay [4], -13.2%; in assay [5], -14.6%; in assay [6] it was -26.8%.

On to `CC(C)c1cccc(C(C)C)c1NC(=O)C(=O)C1SC(=S)NC1=O` (configuration not stated), for which the growth inhibition was -23.6% in assay [1]; -13.1% in assay [2]; -18.9% in assay [3]; 8.75% in assay [4]; -11.3% in assay [5]; -29.6% in assay [6].

Regarding `COC(=O)C1OC(O[C@H]2CC[C@]3(C)[C@H]4CC=C5[C@@H]6CC(C)(C)CC[C@]6(C(=O)OC)[C@H](O)C[C@@]5(C)[C@]4(C)CC[C@H]3C2(C)C)C(O)C(O)C1O` (some centres not stated), the growth inhibition in assay [1] was 14.4%; in assay [2] it was 37.6%; in assay [3] it was 26.6%; in assay [4], 26.4%; in assay [5], 21.4%; in assay [6] it was 33.4%.

Turning to `CC(=O)CC(=O)Nc1ccc(C)c(C)c1`, the growth inhibition in assay [1] was -4.6%; in assay [2], 2.15%; in assay [3], 10%; in assay [4] it was 7.95%; in assay [5], 40%; in assay [6], 12.5%.

As to `CCCc1cc(=O)[nH]c(=S)[nH]1`, the growth inhibition in assay [1] is 34.6%; in assay [2] it was -8.25%; in assay [3], 1.7%; in assay [4] it was 15.8%; in assay [5], 11.2%; in assay [6] it was 15.8%.

Consider `O=C(CCCc1ccc([N+](=O)[O-])cc1)c1ccccc1`, for which the growth inhibition in assay [1] is -5.85%; in assay [2], -5.55%; in assay [3] it was 1.2%; in assay [4], -28.4%; in assay [5] it was 3.5%; in assay [6] it was -4.65%.

For `CCSc1nc(COC(=O)NC)c(COC(=O)NC)n1C`, the growth inhibition in assay [1] is 4.9%; in assay [2], -4.25%; in assay [3], 8.25%; in assay [4], -4.15%; in assay [5], 10.7%; in assay [6], 3.65%.

With `CCc1nc(N)nc(N)c1-c1ccc(Cl)c([N+](=O)[O-])c1`, the growth inhibition is 4.35% in assay [1]; 4.95% in assay [2]; -8.35% in assay [3]; -7.1% in assay [4]; -31.1% in assay [5]; -13.6% in assay [6].

Turning to `COc1cc(C=C2C(=O)NC(=O)NC2=O)ccc1OCc1ccccc1`, the growth inhibition in assay [1] was -0.15%; in assay [2], -1.5%; in assay [3], -1.1%; in assay [4], 3.3%; in assay [5] it was -22.3%; in assay [6], -42.6%.

Take `C=CCNC(=S)Nc1cccc(C(C)OC(=O)NC(C)(C)C)c1` (configuration not stated): the growth inhibition in assay [1] was 1.2%; in assay [2] it was 30.9%; in assay [3] it was 36.2%; in assay [4] it was -5.8%; in assay [5], 33.8%; in assay [6], 20.6%.

For the molecule `O=c1[nH]c(=S)c2[nH]c(=O)n(-c3ccccc3)c2[nH]1`, the growth inhibition was -15.3% in assay [1]; -7.5% in assay [2]; -59.1% in assay [3]; -26.7% in assay [4]; -9.9% in assay [5]; -14.7% in assay [6].

`CSc1ccc2c(=O)c(C(=O)O)c[nH]c2c1`: the growth inhibition was -0.05% in assay [1]; 15.7% in assay [2]; 5.25% in assay [3]; 1.75% in assay [4]; 10.3% in assay [5]; 5.85% in assay [6].

With `C=C1[C@H](OCC(C)C)[C@@H](OC(=O)C(C)CC)[C@@H](O)C(C)(C)/C=C/[C@H](C)C(=O)[C@@]2(O)C[C@H](C)[C@H](O)[C@@H]2[C@H]1OC(=O)C(C)CC` (some centres not stated), the growth inhibition is 47% in assay [1]; 46.6% in assay [2]; 75.2% (active) in assay [3]; 69.3% in assay [4]; 73.7% (active) in assay [5]; 58.1% in assay [6].

Consider `Nc1nc(-c2cc(-c3ccco3)nc(N)n2)cc(-c2ccco2)n1`, for which the growth inhibition in assay [1] is -8.2%; in assay [2] it was -13.6%; in assay [3], -20.8%; in assay [4], -17.8%; in assay [5], -35.6%; in assay [6], -17.6%.

For `CCOc1ccc(N=C=S)cc1`, the growth inhibition in assay [1] was 29.9%; in assay [2], -3.05%; in assay [3], 18%; in assay [4] it was 22.3%; in assay [5], 18.9%; in assay [6] it was 49%.

With `CCc1ccc(N=Nc2c(F)c(F)c(NC(C)=O)c(F)c2F)cc1`, the growth inhibition is -3.95% in assay [1]; 11.3% in assay [2]; -10.5% in assay [3]; 6.9% in assay [4]; 7.9% in assay [5]; -13.4% in assay [6].

Regarding `C/C(CC(=O)Nc1ccccc1C)=N/NS(=O)(=O)c1ccc(C)cc1`, the growth inhibition in assay [1] was -2.2%; in assay [2], -5.2%; in assay [3] it was 10.2%; in assay [4], 19.3%; in assay [5] it was -18.4%; in assay [6], -6.9%.

Consider `Nc1nc(-c2ccccc2)cc2ccccc12`, for which the growth inhibition in assay [1] is 0.55%; in assay [2] it was -12.7%; in assay [3], 1.65%; in assay [4], -18.7%; in assay [5], -13.2%; in assay [6], 18.1%.

With `CN(C)c1nc(=S)c2cn[nH]c2[nH]1`, the growth inhibition in assay [1] was 0.1%; in assay [2] it was 0%; in assay [3] it was -3.7%; in assay [4], -21.8%; in assay [5], 6%; in assay [6], -1.2%.

With `O=C(/C=C/c1ccc(OCCCOc2ccc(/C=C/C(=O)c3ccccc3)cc2)cc1)c1ccccc1`, the growth inhibition in assay [1] is 14.3%; in assay [2], -18.1%; in assay [3] it was -4.25%; in assay [4] it was -57%; in assay [5], -37.9%; in assay [6], -10.5%.

`CCOc1ccccc1NC(=O)C(=O)Cc1nc2ccccc2s1`: the growth inhibition in assay [1] is -2.65%; in assay [2], 6.1%; in assay [3], -2%; in assay [4], -6.75%; in assay [5], -0.75%; in assay [6] it was 2.9%.

As to `CC1=C(c2ccc(C)cc2)NC(=S)C(C)C(c2ccc(C)cc2)=N1` (configuration not stated), the growth inhibition is -11.2% in assay [1]; -24.6% in assay [2]; 15.3% in assay [3]; 8.15% in assay [4]; 0.95% in assay [5]; 19.8% in assay [6].

Consider `O=C1OC2c3ccccc3CC1C2CO` (configuration not stated), for which the growth inhibition was 20.9% in assay [1]; 4.7% in assay [2]; 7.55% in assay [3]; 9.25% in assay [4]; 2% in assay [5]; -4.45% in assay [6].

Take `COC(=O)n1sc(SC)nc1=N`: the growth inhibition in assay [1] is 3.75%; in assay [2], -3.95%; in assay [3], -8.9%; in assay [4], -14.3%; in assay [5], -17.1%; in assay [6], 3.55%.

In the case of `CCOC(=O)CCC[n+]1cccc(C#N)c1`, the growth inhibition is 3.3% in assay [1]; 1.4% in assay [2]; 2% in assay [3]; -3.35% in assay [4]; -3.15% in assay [5]; -1.35% in assay [6].

For `Cc1ccc(C(=O)Nc2ccc(S(=O)(=O)O)c3cc(S(=O)(=O)O)cc(S(=O)(=O)O)c23)cc1N`, the growth inhibition in assay [1] was -28.1%; in assay [2] it was -7.05%; in assay [3], -54.5%; in assay [4], 1.7%; in assay [5] it was -13.2%; in assay [6], -28.2%.

With `O=C(O)c1ccccc1C(=O)OC1CC2CCC1C2` (configuration not stated), the growth inhibition in assay [1] is -26.2%; in assay [2] it was -22.6%; in assay [3], -10.4%; in assay [4] it was 24.2%; in assay [5], 12.6%; in assay [6], 1.6%.

Take `C/C=C1/CC(C)C(C)(O)C(=O)OCC2C(O)CN3CCC(OC1=O)C23` (configuration not stated): the growth inhibition is 12.4% in assay [1]; -2.3% in assay [2]; -15.5% in assay [3]; -10.3% in assay [4]; -3.85% in assay [5]; -43.6% in assay [6].

Consider `CC(=O)/C(C)=C\C=C(\C)C(C)=O`, for which the growth inhibition in assay [1] is -7.2%; in assay [2] it was -11.5%; in assay [3], -16.2%; in assay [4], -84.5%; in assay [5] it was -0.45%; in assay [6] it was -4.7%.

In the case of `CN(C)CCC1(C#N)CCCCC1`, the growth inhibition was 5.3% in assay [1]; 23.3% in assay [2]; 10.4% in assay [3]; -19.3% in assay [4]; 12.4% in assay [5]; 1.65% in assay [6].

The values are drawn from PubChem BioAssay (NCI).
